# In paper PMC8384837, “Expanding the binding specificity for RNA recognition by a PUF domain”:
# What was measured:
# Assay in all cases: yeast three-hybrid, YBZ-1, SC-Leu-His + 0.5 mM 3-AT, 4 days
# Details in all cases: tags: N-Gal4 AD-HA kept; label: inside an RPR1-promoter hybrid RNA with tandem MS2 sites; ssRNA
# [1] = molecular target: PUM1 PUF domain R1-TLR (Homo sapiens, UniProt Q14671 828-1176, S863T;R864L;Q867R)
# Summary of the method: (§1)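 Each repeat of the Pumilio-1 PUF domain was randomized at its three base-contacting residues, and these libraries were co-expressed from a centromeric plasmid with matching RNA elements in strain YBZ-1. After four days on SC-Leu (input) or SC-Leu-His + 0.5 mM 3-AT (selection), the repeat regions were PCR-amplified and Illumina-sequenced. The interaction score compares variant frequency between input and selection as a log change, computed in log2 with a pseudocount of 1 for absent variants.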
# [2] = molecular target: PUM1 PUF domain R1-YCR (Homo sapiens, UniProt Q14671 828-1176, S863Y;R864C;Q867R)
# Summary of the method: as §1
# [3] = molecular target: PUM1 PUF domain R1-KRG (Homo sapiens, UniProt Q14671 828-1176, S863K;Q867G)
# Sequence of PUM1 PUF domain R1-KRG (Q14671 828-1176 S863K/Q867G): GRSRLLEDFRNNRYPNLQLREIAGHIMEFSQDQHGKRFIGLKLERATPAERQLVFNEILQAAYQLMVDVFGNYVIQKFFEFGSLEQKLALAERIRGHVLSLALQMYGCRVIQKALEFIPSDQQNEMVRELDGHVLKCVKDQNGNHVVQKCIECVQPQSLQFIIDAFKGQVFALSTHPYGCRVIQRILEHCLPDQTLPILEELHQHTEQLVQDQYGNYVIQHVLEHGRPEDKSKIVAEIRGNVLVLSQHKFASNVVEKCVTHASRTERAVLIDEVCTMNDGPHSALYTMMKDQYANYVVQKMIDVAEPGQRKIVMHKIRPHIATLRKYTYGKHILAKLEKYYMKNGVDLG
# Summary of the method: as §1
# [4] = molecular target: PUM1 PUF domain R1-QRK (Homo sapiens, UniProt Q14671 828-1176, S863Q;Q867K)
# Sequence of PUM1 PUF domain R1-QRK (Q14671 828-1176 S863Q/Q867K): as the sequence (Q14671 828-1176 S863K/Q867G) above, with K36Q, G40K counted along it
# Summary of the method: as §1
# [5] = molecular target: PUM1 PUF domain R5-RMW (Homo sapiens, UniProt Q14671 828-1176, C1007R;R1008M;Q1011W)
# Summary of the method: as §1
# [6] = molecular target: PUM1 PUF domain R3-CRS (Homo sapiens, UniProt Q14671 828-1176, Q939S)
# Sequence of PUM1 PUF domain R3-CRS (Q14671 828-1176 Q939S): as the sequence (Q14671 828-1176 S863K/Q867G) above, with K36S, G40Q, Q112S counted along it
# Summary of the method: as §1
# [7] = molecular target: T1, PUM1 PUF domain R6-RYR (Homo sapiens, UniProt Q14671 828-1176, N1043R;Q1047R)
# T1 sequence: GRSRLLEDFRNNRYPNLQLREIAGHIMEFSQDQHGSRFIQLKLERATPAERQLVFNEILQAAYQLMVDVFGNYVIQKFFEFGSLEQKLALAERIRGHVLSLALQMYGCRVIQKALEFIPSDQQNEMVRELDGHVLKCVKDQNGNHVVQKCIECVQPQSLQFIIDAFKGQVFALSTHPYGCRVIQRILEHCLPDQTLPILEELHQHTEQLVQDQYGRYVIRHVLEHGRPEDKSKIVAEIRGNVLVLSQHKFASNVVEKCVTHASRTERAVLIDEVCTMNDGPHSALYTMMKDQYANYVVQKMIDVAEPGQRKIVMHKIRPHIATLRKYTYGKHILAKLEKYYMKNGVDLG
# Summary of the method: as §1
# [8] = molecular target: PUM1 PUF domain R5-RNP (Homo sapiens, UniProt Q14671 828-1176, C1007R;R1008N;Q1011P)
# Sequence of PUM1 PUF domain R5-RNP (Q14671 828-1176 C1007R/R1008N/Q1011P): as the sequence (Q14671 828-1176 S863K/Q867G) above, with K36S, G40Q, C180R, R181N, Q184P counted along it
# Summary of the method: as §1
# [9] = molecular target: PUM1 PUF domain R5-KPM (Homo sapiens, UniProt Q14671 828-1176, C1007K;R1008P;Q1011M)
# Sequence of PUM1 PUF domain R5-KPM (Q14671 828-1176 C1007K/R1008P/Q1011M): as the sequence (Q14671 828-1176 S863K/Q867G) above, with K36S, G40Q, C180K, R181P, Q184M counted along it
# Summary of the method: as §1
# [10] = molecular target: PUM1 PUF domain R3-SPF (Homo sapiens, UniProt Q14671 828-1176, C935S;R936P;Q939F)
# Summary of the method: as §1
# [11] = molecular target: PUM1 PUF domain R3-PWS (Homo sapiens, UniProt Q14671 828-1176, C935P;R936W;Q939S)
# Summary of the method: as §1
# [12] = molecular target: PUM1 PUF domain R5-SAG (Homo sapiens, UniProt Q14671 828-1176, C1007S;R1008A;Q1011G)
# Summary of the method: as §1
# [13] = molecular target: PUM1 PUF domain R8-WWR (Homo sapiens, UniProt Q14671 828-1176, N1122W;Y1123W;Q1126R)
# Summary of the method: as §1
# [14] = molecular target: PUM1 PUF domain R8-GWN (Homo sapiens, UniProt Q14671 828-1176, N1122G;Y1123W;Q1126N)
# Summary of the method: as §1
# [15] = molecular target: PUM1 PUF domain R4-DHM (Homo sapiens, UniProt Q14671 828-1176, N971D;Q975M)
# Sequence of PUM1 PUF domain R4-DHM (Q14671 828-1176 N971D/Q975M): as the sequence (Q14671 828-1176 S863K/Q867G) above, with K36S, G40Q, N144D, Q148M counted along it
# Summary of the method: as §1
# [16] = molecular target: PUM1 PUF domain R3-GCF (Homo sapiens, UniProt Q14671 828-1176, C935G;R936C;Q939F)
# Sequence of PUM1 PUF domain R3-GCF (Q14671 828-1176 C935G/R936C/Q939F): as the sequence (Q14671 828-1176 S863K/Q867G) above, with K36S, G40Q, C108G, R109C, Q112F counted along it
# Summary of the method: as §1
# [17] = molecular target: PUM1 PUF domain R3-TGQ (Homo sapiens, UniProt Q14671 828-1176, C935T;R936G)
# Sequence of PUM1 PUF domain R3-TGQ (Q14671 828-1176 C935T/R936G): as the sequence (Q14671 828-1176 S863K/Q867G) above, with K36S, G40Q, C108T, R109G counted along it
# Summary of the method: as §1
# [18] = molecular target: PUM1 PUF domain R8-AWR (Homo sapiens, UniProt Q14671 828-1176, N1122A;Y1123W;Q1126R)
# Sequence of PUM1 PUF domain R8-AWR (Q14671 828-1176 N1122A/Y1123W/Q1126R): as the sequence (Q14671 828-1176 S863K/Q867G) above, with K36S, G40Q, N295A, Y296W, Q299R counted along it
# Summary of the method: as §1
# [19] = molecular target: PUM1 PUF domain R7-RSK (Homo sapiens, UniProt Q14671 828-1176, S1079R;N1080S;E1083K)
# Summary of the method: as §1
# [20] = molecular target: PUM1 PUF domain R2-LLL (Homo sapiens, UniProt Q14671 828-1176, N899L;Y900L;Q903L)
# Sequence of PUM1 PUF domain R2-LLL (Q14671 828-1176 N899L/Y900L/Q903L): as the sequence (Q14671 828-1176 S863K/Q867G) above, with K36S, G40Q, N72L, Y73L, Q76L counted along it
# Summary of the method: as §1
sequence,measurement,setting,value
GGCUAGAACUAGUGGAUCCCCCGGCGCCCGGCGGCUCGAGCCCGGGUAAGUGUAAAUCGUCUGCAUGCCGCCGGGCGCCAUGCCUGCAGGUCGACUCUAGAAAACAUG,binding signal,[1],4.21 log2 enrichment (interaction score)
same,binding signal,[2],7.03 log2 enrichment (interaction score)
same,binding signal,[3],2.86 log2 enrichment (interaction score)
same,binding signal,[4],4.66 log2 enrichment (interaction score)
GGCUAGAACUAGUGGAUCCCCCGGCGCCCGGCGGCUCGAGCCCGGGUAAGUGUCAAUAGUCUGCAUGCCGCCGGGCGCCAUGCCUGCAGGUCGACUCUAGAAAACAUG,binding signal,[5],3.01 log2 enrichment (interaction score)
GGCUAGAACUAGUGGAUCCCCCGGCGCCCGGCGGCUCGAGCCCGGGUAAGUGUAAGUAGUCUGCAUGCCGCCGGGCGCCAUGCCUGCAGGUCGACUCUAGAAAACAUG,binding signal,[6],2.6 log2 enrichment (interaction score)
GGCUAGAACUAGUGGAUCCCCCGGCGCCCGGCGGCUCGAGCCCGGGUAAGUGAAAAUAGUCUGCAUGCCGCCGGGCGCCAUGCCUGCAGGUCGACUCUAGAAAACAUG,binding signal,[7],1.38 log2 enrichment (interaction score)
GGCUAGAACUAGUGGAUCCCCCGGCGCCCGGCGGCUCGAGCCCGGGUAAGUGUUAAUAGUCUGCAUGCCGCCGGGCGCCAUGCCUGCAGGUCGACUCUAGAAAACAUG,binding signal,[5],0.73 log2 enrichment (interaction score)
same,binding signal,[8],2.93 log2 enrichment (interaction score)
same,binding signal,[9],3.06 log2 enrichment (interaction score)
GGCUAGAACUAGUGGAUCCCCCGGCGCCCGGCGGCUCGAGCCCGGGUAAGUGUAAUUAGUCUGCAUGCCGCCGGGCGCCAUGCCUGCAGGUCGACUCUAGAAAACAUG,binding signal,[10],2.3 log2 enrichment (interaction score)
same,binding signal,[11],1.88 log2 enrichment (interaction score)
same,binding signal,[6],0.43 log2 enrichment (interaction score)
GGCUAGAACUAGUGGAUCCCCCGGCGCCCGGCGGCUCGAGCCCGGGUAAGUGUGAAUAGUCUGCAUGCCGCCGGGCGCCAUGCCUGCAGGUCGACUCUAGAAAACAUG,binding signal,[12],3.06 log2 enrichment (interaction score)
GGCUAGAACUAGUGGAUCCCCCGGCGCCCGGCGGCUCGAGCCCGGGUAAGUGUAAAUAGUCUGCAUGCCGCCGGGCGCCAUGCCUGCAGGUCGACUCUAGAAAACAUG,binding signal,[13],4.62 log2 enrichment (interaction score)
same,binding signal,[10],4.55 log2 enrichment (interaction score)
same,binding signal,[14],3.4 log2 enrichment (interaction score)
same,binding signal,[7],3.26 log2 enrichment (interaction score)
same,binding signal,[11],4.23 log2 enrichment (interaction score)
same,binding signal,[6],3.28 log2 enrichment (interaction score)
same,binding signal,[15],5.71 log2 enrichment (interaction score)
same,binding signal,[16],3.59 log2 enrichment (interaction score)
same,binding signal,[17],4.55 log2 enrichment (interaction score)
same,binding signal,[18],4.49 log2 enrichment (interaction score)
GGCUAGAACUAGUGGAUCCCCCGGCGCCCGGCGGCUCGAGCCCGGGUAAGUUUAAAUAGUCUGCAUGCCGCCGGGCGCCAUGCCUGCAGGUCGACUCUAGAAAACAUG,binding signal,[19],3.42 log2 enrichment (interaction score)
GGCUAGAACUAGUGGAUCCCCCGGCGCCCGGCGGCUCGAGCCCGGGUAAGUGUAAAUUGUCUGCAUGCCGCCGGGCGCCAUGCCUGCAGGUCGACUCUAGAAAACAUG,binding signal,[1],1.83 log2 enrichment (interaction score)
same,binding signal,[2],7.79 log2 enrichment (interaction score)
same,binding signal,[3],1.23 log2 enrichment (interaction score)
GGCUAGAACUAGUGGAUCCCCCGGCGCCCGGCGGCUCGAGCCCGGGUAAGUGUAAAGAGUCUGCAUGCCGCCGGGCGCCAUGCCUGCAGGUCGACUCUAGAAAACAUG,binding signal,[20],3.06 log2 enrichment (interaction score)
GGCUAGAACUAGUGGAUCCCCCGGCGCCCGGCGGCUCGAGCCCGGGUAAGUCUAAAUAGUCUGCAUGCCGCCGGGCGCCAUGCCUGCAGGUCGACUCUAGAAAACAUG,binding signal,[19],3.84 log2 enrichment (interaction score)
GGCUAGAACUAGUGGAUCCCCCGGCGCCCGGCGGCUCGAGCCCGGGUAAGCGUAAAUAGUCUGCAUGCCGCCGGGCGCCAUGCCUGCAGGUCGACUCUAGAAAACAUG,binding signal,[13],4.84 log2 enrichment (interaction score)
same,binding signal,[14],5.24 log2 enrichment (interaction score)
same,binding signal,[18],4.57 log2 enrichment (interaction score)
